This note sets out measurements from ChEMBL document CHEMBL1961873, “Compounds: GSK PKIS; Assays: Nanosyn kinase panel” (2012).

The target in assay [1] is Sphingosine kinase 1 (Homo sapiens) (UniProt Q9NYA1). The following applies: at 1 µM.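 Further: mean SPHK1 inhibition value reported from the GSK PKIS kinase panel screen.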
Assay [2] deals with T1, Sphingosine kinase 2 (Homo sapiens) (UniProt Q9NRA0).
T1 sequence (whole entry): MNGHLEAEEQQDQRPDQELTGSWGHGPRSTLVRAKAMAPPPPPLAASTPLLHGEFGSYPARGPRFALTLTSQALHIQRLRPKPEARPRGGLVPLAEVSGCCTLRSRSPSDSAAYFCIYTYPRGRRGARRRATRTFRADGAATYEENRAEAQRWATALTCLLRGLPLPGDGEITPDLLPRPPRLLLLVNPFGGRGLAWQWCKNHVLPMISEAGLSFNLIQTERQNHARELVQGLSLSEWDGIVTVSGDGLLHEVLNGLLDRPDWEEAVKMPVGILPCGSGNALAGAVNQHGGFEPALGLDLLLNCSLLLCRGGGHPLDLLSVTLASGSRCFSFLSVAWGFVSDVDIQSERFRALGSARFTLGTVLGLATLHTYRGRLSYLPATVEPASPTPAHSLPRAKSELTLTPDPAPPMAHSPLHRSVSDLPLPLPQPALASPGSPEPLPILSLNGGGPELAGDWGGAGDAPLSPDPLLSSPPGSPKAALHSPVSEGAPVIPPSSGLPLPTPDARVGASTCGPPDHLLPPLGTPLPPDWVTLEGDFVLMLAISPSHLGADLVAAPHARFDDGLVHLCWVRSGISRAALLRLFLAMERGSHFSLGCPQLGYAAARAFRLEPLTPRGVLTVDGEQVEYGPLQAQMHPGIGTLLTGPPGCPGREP
The following applies: at 0.1 µM.

Assay [3] has as its target T1, Sphingosine kinase 2 (Homo sapiens). The following applies: at 1 µM.
Assay [4] concerns the target Casein kinase II subunit alpha (Homo sapiens) (UniProt P68400). The following applies: at 0.1 µM.
Assay [5] shares this target. The following applies: at 1 µM.
Assay [6] deals with T2, Inhibitor of nuclear factor kappa-B kinase subunit alpha (Homo sapiens) (UniProt O15111).
T2 sequence (whole entry): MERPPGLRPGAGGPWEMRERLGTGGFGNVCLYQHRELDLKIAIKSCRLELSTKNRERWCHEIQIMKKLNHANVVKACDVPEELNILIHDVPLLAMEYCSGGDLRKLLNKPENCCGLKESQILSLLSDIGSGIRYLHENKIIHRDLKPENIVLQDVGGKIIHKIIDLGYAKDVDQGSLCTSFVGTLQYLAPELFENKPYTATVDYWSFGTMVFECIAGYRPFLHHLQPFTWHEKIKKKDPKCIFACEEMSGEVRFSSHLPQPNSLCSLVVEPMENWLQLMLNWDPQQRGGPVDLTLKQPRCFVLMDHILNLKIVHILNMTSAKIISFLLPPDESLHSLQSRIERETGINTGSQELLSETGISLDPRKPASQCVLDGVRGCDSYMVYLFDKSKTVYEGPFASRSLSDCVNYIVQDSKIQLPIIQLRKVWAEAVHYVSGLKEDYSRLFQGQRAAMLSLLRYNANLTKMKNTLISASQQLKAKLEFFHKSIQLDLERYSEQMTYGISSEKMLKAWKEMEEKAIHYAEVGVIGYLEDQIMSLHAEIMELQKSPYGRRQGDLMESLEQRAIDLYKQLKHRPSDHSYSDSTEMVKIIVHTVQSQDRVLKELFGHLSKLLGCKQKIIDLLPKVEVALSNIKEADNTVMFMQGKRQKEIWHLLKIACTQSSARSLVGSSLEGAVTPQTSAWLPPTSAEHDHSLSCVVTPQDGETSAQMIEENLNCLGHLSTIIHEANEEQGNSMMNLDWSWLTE
The following applies: at 0.1 µM.

Assay [7] concerns the target T2, Inhibitor of nuclear factor kappa-B kinase subunit alpha (Homo sapiens). The note with it: at 1 µM.
For assay [8], the target named is T3, Inhibitor of nuclear factor kappa-B kinase subunit beta (Homo sapiens) (UniProt O14920).
T3 sequence (whole entry): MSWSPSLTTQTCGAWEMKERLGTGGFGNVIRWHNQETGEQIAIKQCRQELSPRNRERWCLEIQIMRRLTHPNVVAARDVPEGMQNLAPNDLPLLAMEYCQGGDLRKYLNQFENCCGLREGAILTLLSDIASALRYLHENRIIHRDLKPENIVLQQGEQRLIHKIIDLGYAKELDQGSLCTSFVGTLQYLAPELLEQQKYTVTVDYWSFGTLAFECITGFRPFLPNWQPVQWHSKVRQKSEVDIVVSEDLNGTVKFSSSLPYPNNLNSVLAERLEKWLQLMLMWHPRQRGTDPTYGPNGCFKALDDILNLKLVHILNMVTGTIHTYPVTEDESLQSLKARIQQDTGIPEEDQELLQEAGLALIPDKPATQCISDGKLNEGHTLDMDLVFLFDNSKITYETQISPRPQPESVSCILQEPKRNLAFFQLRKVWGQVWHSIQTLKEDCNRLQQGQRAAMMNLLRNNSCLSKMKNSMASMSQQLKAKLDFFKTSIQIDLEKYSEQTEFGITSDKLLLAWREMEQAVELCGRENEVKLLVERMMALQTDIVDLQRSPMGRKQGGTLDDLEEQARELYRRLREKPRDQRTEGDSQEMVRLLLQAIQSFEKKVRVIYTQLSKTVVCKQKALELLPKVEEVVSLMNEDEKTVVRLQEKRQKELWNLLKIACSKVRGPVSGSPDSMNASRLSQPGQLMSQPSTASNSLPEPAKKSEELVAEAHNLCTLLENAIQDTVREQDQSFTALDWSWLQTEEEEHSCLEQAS
The note with it: at 0.1 µM.

In assay [9] the target is T3, Inhibitor of nuclear factor kappa-B kinase subunit beta (Homo sapiens). The following applies: at 1 µM.
Assay [10] addresses T4, Inhibitor of nuclear factor kappa-B kinase subunit epsilon (Homo sapiens) (UniProt Q14164).
T4 sequence (whole entry): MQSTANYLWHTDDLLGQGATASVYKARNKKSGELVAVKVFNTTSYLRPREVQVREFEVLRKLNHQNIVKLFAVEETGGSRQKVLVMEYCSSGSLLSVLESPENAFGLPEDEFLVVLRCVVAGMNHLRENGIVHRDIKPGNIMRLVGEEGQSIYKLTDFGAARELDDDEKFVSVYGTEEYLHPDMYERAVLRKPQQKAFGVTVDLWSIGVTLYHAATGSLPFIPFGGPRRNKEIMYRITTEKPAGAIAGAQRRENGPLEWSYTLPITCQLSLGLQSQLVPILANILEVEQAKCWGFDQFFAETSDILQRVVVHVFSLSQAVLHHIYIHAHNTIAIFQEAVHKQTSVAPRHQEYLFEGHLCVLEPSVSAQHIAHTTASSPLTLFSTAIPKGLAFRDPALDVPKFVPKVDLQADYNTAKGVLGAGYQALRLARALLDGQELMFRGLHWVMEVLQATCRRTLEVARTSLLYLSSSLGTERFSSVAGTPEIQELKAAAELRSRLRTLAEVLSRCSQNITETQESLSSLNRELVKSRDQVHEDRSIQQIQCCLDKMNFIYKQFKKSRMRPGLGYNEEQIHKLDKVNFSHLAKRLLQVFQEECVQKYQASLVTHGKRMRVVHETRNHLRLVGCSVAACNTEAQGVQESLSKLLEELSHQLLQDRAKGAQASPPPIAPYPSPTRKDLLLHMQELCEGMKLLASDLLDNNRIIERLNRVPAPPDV
The note with it: at 0.1 µM.

For assay [11], the target named is T4, Inhibitor of nuclear factor kappa-B kinase subunit epsilon (Homo sapiens). The note with it: at 1 µM.
Assay [12] deals with T5, Serine/threonine-protein kinase Nek1 (Homo sapiens) (UniProt Q96PY6).
T5 sequence (whole entry): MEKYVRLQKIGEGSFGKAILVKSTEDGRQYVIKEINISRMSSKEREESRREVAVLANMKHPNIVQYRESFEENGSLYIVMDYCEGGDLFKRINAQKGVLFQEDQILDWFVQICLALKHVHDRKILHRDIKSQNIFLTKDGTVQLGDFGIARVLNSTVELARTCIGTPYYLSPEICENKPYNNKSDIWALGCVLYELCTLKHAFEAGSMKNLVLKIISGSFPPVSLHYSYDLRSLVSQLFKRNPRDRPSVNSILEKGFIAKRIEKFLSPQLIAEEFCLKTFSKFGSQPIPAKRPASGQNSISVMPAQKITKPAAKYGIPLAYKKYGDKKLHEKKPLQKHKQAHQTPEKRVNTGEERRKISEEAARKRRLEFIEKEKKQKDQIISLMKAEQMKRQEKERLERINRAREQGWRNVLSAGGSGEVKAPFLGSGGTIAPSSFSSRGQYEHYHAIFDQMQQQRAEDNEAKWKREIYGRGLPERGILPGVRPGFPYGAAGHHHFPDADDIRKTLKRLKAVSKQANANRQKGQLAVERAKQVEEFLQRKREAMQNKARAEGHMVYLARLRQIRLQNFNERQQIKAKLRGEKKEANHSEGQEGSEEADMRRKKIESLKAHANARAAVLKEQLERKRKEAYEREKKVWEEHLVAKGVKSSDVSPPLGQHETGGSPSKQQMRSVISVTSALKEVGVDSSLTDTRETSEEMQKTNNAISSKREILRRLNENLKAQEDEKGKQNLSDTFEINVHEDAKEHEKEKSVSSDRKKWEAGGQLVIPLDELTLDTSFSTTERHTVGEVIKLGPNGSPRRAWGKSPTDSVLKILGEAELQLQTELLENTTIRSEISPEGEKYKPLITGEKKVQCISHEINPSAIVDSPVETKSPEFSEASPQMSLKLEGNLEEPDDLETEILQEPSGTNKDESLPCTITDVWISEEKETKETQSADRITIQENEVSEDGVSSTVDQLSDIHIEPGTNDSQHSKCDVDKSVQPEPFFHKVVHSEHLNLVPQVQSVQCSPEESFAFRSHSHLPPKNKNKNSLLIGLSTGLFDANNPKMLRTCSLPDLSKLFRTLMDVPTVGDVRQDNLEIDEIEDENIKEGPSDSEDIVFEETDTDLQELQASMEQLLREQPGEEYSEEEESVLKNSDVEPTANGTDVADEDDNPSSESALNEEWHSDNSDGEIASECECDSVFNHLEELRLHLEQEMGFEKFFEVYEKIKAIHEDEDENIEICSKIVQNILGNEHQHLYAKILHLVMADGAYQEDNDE
The following applies: at 0.1 µM.

Assay [13] concerns the target T5, Serine/threonine-protein kinase Nek1 (Homo sapiens). The note with it: at 1 µM.
Assay [14] has as its target T6, Serine/threonine-protein kinase Nek2 (Homo sapiens) (UniProt P51955).
T6 sequence (whole entry): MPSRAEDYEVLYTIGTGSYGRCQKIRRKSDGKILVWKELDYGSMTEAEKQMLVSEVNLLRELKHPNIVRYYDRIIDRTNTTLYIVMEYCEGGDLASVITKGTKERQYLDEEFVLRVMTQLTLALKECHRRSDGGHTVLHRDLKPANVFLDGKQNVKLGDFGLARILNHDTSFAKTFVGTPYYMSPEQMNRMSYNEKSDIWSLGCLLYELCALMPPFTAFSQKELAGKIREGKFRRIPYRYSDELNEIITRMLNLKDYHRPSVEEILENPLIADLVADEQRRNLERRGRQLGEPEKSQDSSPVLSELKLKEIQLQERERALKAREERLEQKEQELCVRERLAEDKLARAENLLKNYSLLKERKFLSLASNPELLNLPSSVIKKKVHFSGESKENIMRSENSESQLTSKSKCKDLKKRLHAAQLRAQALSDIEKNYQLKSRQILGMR
The following applies: at 0.1 µM.

For assay [15], the target named is T6, Serine/threonine-protein kinase Nek2 (Homo sapiens). The following applies: at 1 µM.
The target in assay [16] is Serine/threonine-protein kinase Nek6 (Homo sapiens) (UniProt Q9HC98). The note with it: at 0.1 µM.
For assay [17] the target is unchanged. The following applies: at 1 µM.
The target in assay [18] is Serine/threonine-protein kinase Nek7 (Homo sapiens) (UniProt Q8TDX7). The following applies: at 0.1 µM.
The target is the same in assay [19]. The note with it: at 1 µM.
In assay [20] the target is T7, Serine/threonine-protein kinase Nek9 (Homo sapiens) (UniProt Q8TD19).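 Further: reported value is the mean percent inhibition of NEK9.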
T7 sequence (whole entry): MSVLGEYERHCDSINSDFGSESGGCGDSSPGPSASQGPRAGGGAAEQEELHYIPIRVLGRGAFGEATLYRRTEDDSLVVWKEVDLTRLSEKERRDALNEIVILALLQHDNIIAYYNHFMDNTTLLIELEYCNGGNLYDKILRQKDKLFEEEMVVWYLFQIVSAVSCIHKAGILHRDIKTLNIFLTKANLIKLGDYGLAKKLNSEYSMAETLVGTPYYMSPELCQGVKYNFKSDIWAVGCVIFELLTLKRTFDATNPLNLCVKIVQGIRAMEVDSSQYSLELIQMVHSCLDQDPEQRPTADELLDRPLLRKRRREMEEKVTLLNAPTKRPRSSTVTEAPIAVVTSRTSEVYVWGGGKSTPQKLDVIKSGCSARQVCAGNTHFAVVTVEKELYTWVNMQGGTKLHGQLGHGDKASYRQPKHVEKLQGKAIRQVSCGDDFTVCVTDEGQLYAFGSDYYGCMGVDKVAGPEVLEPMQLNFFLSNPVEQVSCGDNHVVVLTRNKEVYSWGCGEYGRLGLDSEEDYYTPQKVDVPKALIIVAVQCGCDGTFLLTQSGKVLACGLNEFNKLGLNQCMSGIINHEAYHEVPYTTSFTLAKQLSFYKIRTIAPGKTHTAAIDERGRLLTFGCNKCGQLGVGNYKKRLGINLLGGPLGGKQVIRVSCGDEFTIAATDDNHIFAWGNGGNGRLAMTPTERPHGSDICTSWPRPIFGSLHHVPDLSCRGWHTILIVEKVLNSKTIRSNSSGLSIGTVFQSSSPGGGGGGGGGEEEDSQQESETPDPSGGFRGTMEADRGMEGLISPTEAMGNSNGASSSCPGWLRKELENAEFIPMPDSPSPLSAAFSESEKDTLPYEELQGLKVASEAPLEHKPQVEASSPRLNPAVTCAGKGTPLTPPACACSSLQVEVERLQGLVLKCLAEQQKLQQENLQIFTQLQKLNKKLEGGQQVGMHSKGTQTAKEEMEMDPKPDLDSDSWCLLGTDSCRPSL
The following applies: at 0.1 µM.

Serine/threonine-protein kinase Nek7 (Homo sapiens), sequence (Q8TDX7 whole entry, looked up): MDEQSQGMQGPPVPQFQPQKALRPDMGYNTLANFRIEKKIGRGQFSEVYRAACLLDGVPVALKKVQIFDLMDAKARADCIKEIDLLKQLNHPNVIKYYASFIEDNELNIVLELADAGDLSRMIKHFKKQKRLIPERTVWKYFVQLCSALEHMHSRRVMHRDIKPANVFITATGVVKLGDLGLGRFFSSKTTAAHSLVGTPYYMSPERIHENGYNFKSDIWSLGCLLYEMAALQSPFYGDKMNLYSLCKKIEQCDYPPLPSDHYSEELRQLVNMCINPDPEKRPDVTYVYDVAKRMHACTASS
Serine/threonine-protein kinase Nek6 (Homo sapiens), sequence (Q9HC98 whole entry): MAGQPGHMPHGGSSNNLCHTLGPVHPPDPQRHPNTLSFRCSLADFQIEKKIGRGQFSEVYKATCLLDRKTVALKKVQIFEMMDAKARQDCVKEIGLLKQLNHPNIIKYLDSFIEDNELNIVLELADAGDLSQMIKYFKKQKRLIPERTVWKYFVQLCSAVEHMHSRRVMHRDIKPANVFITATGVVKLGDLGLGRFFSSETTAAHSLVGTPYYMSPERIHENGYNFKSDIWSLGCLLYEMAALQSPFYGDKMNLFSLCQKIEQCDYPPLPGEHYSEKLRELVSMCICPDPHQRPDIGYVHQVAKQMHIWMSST
Casein kinase II subunit alpha (Homo sapiens), sequence (P68400 whole entry, looked up): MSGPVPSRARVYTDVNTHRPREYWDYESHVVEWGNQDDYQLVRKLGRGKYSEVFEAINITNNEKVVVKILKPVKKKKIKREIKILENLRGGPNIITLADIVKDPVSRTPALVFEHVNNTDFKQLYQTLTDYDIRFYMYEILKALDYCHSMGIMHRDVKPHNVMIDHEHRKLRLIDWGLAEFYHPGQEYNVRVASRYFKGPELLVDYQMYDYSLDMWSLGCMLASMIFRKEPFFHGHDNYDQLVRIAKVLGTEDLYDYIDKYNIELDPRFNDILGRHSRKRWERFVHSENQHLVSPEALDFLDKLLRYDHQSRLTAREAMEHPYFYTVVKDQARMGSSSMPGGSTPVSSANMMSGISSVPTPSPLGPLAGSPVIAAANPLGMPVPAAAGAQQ
Sphingosine kinase 1 (Homo sapiens), sequence (Q9NYA1 whole entry): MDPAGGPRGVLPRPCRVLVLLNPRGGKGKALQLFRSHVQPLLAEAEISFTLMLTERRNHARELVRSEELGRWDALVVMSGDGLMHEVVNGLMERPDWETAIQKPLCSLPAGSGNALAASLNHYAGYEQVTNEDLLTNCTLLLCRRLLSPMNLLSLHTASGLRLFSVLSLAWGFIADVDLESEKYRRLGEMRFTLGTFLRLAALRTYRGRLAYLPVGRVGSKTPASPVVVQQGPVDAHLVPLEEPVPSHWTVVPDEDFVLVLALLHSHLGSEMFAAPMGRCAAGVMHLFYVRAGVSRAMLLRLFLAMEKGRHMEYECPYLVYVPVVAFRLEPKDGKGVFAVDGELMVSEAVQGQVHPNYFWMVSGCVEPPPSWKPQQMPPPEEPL

For `Cc1c2ccc(N(C)c3ccnc(Nc4cccc(S(N)(=O)=O)c4)n3)cc2nn1C`, the inhibition (in general, the change of the read-out against control, counted positive when it falls) in assay [1] was 1.41%; in [2], -0.17%; in assay [3], 0%; in assay [4], 0.52%; in assay [5], 0.25%; in assay [6] it was 7.99%. Moreover, the inhibition in assay [7] was determined as 3.93%; in [8], 5.79%; in [9], 5.44%; in assay [10], 4.78%; in [11] it was 6.19%; in assay [12], 3.11%. In addition, the inhibition was determined as 4.82% in assay [13]; 6.4% in [14]; 19.9% in assay [15]; 0.7% in [16]; 0.72% in assay [17]; 5.3% in assay [18]. The inhibition in assay [19] stood at 3.13%; in assay [20] it was 9.14%.
